# Measured values taken from PubChem BioAssay (NCATS).
# Several values for one entry are separate records, joined by “and”; a condition that tells them apart may be missing. Equal values may be shown once. Inconclusive results are not listed. A number with no mark means an inactive call. Calls come from the whole dose curve; as a rule, active = well fitted curve in the direction sought with a large enough effect in the signal ratio, with a control signal flat; inconclusive = small, poorly fitted or top-dose-only effect, or effect the other way, or a change in a side signal; inactive = no such curve, though single readings can be large or run the other way; the % refers to the signal ratio.
# Target: Androgen receptor (Homo sapiens) (UniProt P10275)
# Sequence (P10275 whole entry, looked up): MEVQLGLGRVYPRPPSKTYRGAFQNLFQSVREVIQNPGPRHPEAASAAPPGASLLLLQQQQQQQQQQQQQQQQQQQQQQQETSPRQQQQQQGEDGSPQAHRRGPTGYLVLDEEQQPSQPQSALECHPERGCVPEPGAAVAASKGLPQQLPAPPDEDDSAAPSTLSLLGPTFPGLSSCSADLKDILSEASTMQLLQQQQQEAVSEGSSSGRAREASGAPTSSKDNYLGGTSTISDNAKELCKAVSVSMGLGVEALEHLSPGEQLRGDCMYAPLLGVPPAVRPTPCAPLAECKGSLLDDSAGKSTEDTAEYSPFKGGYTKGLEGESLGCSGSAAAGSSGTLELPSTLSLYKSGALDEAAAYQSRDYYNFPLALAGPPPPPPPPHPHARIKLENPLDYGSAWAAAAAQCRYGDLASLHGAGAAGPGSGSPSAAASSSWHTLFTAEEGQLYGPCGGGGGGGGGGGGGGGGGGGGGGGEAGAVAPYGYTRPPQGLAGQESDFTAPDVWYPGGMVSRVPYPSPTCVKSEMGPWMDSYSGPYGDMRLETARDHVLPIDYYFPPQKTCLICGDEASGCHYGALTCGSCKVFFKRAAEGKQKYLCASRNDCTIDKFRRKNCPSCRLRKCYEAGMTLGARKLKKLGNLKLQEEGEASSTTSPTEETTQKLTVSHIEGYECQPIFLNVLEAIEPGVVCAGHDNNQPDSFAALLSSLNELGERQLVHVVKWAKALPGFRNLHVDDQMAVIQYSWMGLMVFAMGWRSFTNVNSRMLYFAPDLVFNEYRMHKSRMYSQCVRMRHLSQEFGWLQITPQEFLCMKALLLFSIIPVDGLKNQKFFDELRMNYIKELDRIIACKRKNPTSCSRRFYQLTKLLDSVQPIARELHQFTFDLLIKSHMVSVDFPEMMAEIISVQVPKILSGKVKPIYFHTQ
# Assay: qHTS assay for small molecule agonists of androgen receptor signaling (AID 588515)
# Conditions: AR-UAS-bla HEK293, beta-lactamase ratio, agonist 16 h; hits give high values
# Excerpt: NIH Chemical Genomics Center [NCGC] U.S. Environmental Protection Agency [EPA] National Institutes of Environmental Health Sciences [NIEHS] National Toxicology Program [NTP] NCGC Assay Overview Androgen receptor (AR), located at chromosome Xq11-12, is an important member of nuclear hormone receptors. AR signaling plays a critical role in AR-dependent prostate cancer and other androgen related diseases. Considerable attention has been given in the past decades to the possibility of some of environmental chemicals which may contribute the endocrine disruption. Therefore, it is important to understand the effect of environmental chemicals in AR signaling pathway.
# NCGC Assay Protocol Summary Using a beta-lactamase reporter-gene under control of the AR response element, a cell-based assay [GeneBLAzer AR-UAS-bla-GripTite assay developed by Invitrogen] was used to measure AR ligands signaling. AR-UAS-bla-GripTite HEK 293 cells were used with assay medium containing 10% dialyzed FBS, 0.1 mM NEAA and 1 mM sodium pyruvate. The assay was performed in clear bottom black Greiner 1536-well plates. R1881, a synthetic androgen agonist, was used as a positive control in the screen. Library compounds were measured for their ability to stimulate the reporter gene activity. Compounds were screened in a titration series in 1536-well format. The fluorescence intensity (405 nm excitation, 460/530 nm emission) was measured using an EnVision plate reader. Data was normalized relative to R1881 control (30 nM, 100%), and DMSO only wells (basal, 0%). Concentration-response titration points for each compound were fitted to the Hill equation yielding concentrations of half-maximal stimulation (EC50) and maximal response (efficacy) values. qHTS protocol for AR beta-lactamase assay in agonist mode [Step] [Parameter] [Value] [Description] 1. Reagent; 6 uL; 2000 cells/well 2. Incubation; 37 C for 5 hrs 3. Compounds; 23 nL; 0.59 nM to 92 uM 4. Controls (R1881); 23 nL, - Dose response, start 3.83uM, 1:3 dilutions with duplicates in one column - Final concentrations of 30 and 20nM in two columns 5. Incubation; 37 C for 16 hrs 6. Detection reagent; 1 uL of CCF4-dye 7. Incubation; RT for 2 hrs 8. Detection; Fluorescence; Envision plate reader
# % is set by controls: 0 for no effect and ±100 for the full control effect.
row,Compound,activation
1,[O-][Br+2]([O-])O,4.89% and 1.1%
2,C=CCOC(C)=O,-7.35%
3,CC(C)(C)OO,-8.84%
4,CCSC(=O)Cl,5.7%
5,c1ccc2c(c1)CCCC2,-2.87%
6,CCC(=O)Nc1ccc(Cl)c(Cl)c1,16.4%
7,O=S1OCC2C(CO1)C1(Cl)C(Cl)=C(Cl)C2(Cl)C1(Cl)Cl (stereo not drawn),-11.1%
8,CCN(CC)c1ccccc1,12.2%
9,S=C=Nc1cccc2ccccc12,-5.44%
10,CCc1cccc(CC)c1N(COC)C(=O)CCl,-10.2% and -10.1%
11,Nc1ccccc1Cl,9.37%
12,COC1=CC(=O)OC(CCc2ccccc2)C1 (stereo not drawn),-22.1%
13,O=NN(CCO)CCO,14%
14,C=C(Cl)Cl,2.29%
15,CC(COc1ccc(Oc2ccccc2)cc1)Oc1ccccn1 (stereo not drawn),-2.33%
16,CCS(=O)CCSP(=O)(OC)OC (stereo not drawn),7.09%
17,Clc1ccc2ccccc2c1,11.2%
18,Cc1ccc2ccccc2c1,23%
19,Clc1cccc(C(Cl)(Cl)Cl)n1,-4.18%
20,O=C(Cl)/C=C/C(=O)Cl,8.8%
21,O=C(O)COc1cc(Cl)c(Cl)cc1Cl,-1.88%
22,Brc1ccccc1,9.26% and -0.282%
23,c1ccc(-c2ccccc2)cc1,-1.76% and -0.536%
